CCHF vOTU inh = blocks the CCHF virus ovarian tumor domain protease; CCHFV vOTU protease, Pep-AMC fluorescence; inhibition, % at 11.5 µM; 370,000 compounds, 0.55% hits; in the data active means inhibition above about 30%; further: 0% = vehicle wells with enzyme and 100% = no enzyme wells
PriA SSB inh = inhibitors of Klebsiella pneumoniae PriA binding to SSB C-terminal tail; AlphaScreen SSBct-PriA binding, biotinylated peptide; inhibition, % at 33 µM; 430,000 compounds, 0.6% hits; AID 1272365; in the data active means inhibition mostly above about 37%, no sharp cut-off; inactive means mostly below about 20%;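 further: plate controls were negative control peptide for no effect and reference peptide for full effect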
RN4220 kill = S. aureus RN4220 growth inhibition; OD600, 16 h; inhibition, % (no concentration beside the values); 330,000 compounds, 0.33% hits; AID 1259311; in the data active means inhibition above about 85%;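 further: plate controls were untreated cells for no effect and reference antibiotic for full effect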
DUSP3 inh = DUSP3 (human) phosphatase inhibition; recombinant VHR phosphatase, pNPP absorbance; 290,000 compounds, 0.52% hits; inhibition, % at 13.3 µM; in the data active means inhibition above about 50%
Target sequence (P51452 whole entry, looked up): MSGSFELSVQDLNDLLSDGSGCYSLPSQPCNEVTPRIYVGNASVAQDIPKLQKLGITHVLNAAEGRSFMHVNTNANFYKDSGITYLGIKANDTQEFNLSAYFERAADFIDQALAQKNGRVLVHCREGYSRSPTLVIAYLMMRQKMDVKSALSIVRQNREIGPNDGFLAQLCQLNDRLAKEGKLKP
Sa ugtP lethal = kills S. aureus RN4220 lacking UgtP | S. aureus RN4220 ugtP deletion, OD600 growth, 16 h | growth inhibition, % (no concentration beside the values) | 330,000 compounds, 0.54% hits; in the data active means growth inhibition above about 68%;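 further: plate controls were untreated wells for no effect and antibiotic for full effect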
* hit, by the source's call; / = not tested or not shown; ! = not active in a repeat. Rows were chosen to be rich in hits. Some 1.5% of all compounds tested hit in one or more screens of this group.

SMILES	CCHF vOTU inh	PriA SSB inh	RN4220 kill	DUSP3 inh	Sa ugtP lethal
Cc1ccc(-c2cc(C(=O)Nc3ccc(S(=O)(=O)Nc4onc(C)c4C)cc3)c3ccccc3n2)cc1	22	21	4	54*	16
Cn1c(C(=O)N2CCC(C(=O)N3CCOCC3)CC2)cc2sccc21	-12	-8	-8	53*	-4
Clc1ccc2nc(-n3nc4ccccc4n3)nc(-c3ccccc3)c2c1	/	-19	/	/	/
COc1cc2cnc(-c3ccccc3)c(-c3cccc(C(F)(F)F)c3)c2cc1OC	22	45*	/	/	/
CC1CCc2oc3c(cc(NS(=O)(=O)c4ccc(Br)cc4)c4ccccc43)c2C1 (centres undefined)	/	37*	/	/	/
O=[N+]([O-])c1ccc(NS(=O)(=O)CCCS(=O)(=O)Nc2ccc([N+](=O)[O-])cc2)cc1	/	24	/	/	/
O=C(COc1ccccc1F)NCc1ccc(C(=O)c2cccs2)s1	/	-22	/	/	/
Cc1cc(C)nc(NS(=O)(=O)c2ccc(N/C=C\C(=O)c3ccc(Cl)cc3)cc2)n1	18	4	4	21	-7
CN(C(=O)CSC1=NCCS1)c1ccccc1	-10	-9	-6	52*	-1
CCOc1ccc(/C=C2/SC(=O)NC2=S)cc1	7	8	66	-3	100*
COc1ccc2c(c1)N(C)/C(=C/c1cccc[n+]1C)S2	-6	-11	21	27	90*
CC1CCC2C(=O)N(c3ccc(NC4CCN(Cc5ccccc5)CC4)c([N+](=O)[O-])c3)C(=O)C2C1 (centres undefined)	8	43*	1	23	7
O=C(NCCc1ccccc1)C(=O)NCC1OCCN1S(=O)(=O)c1ccc2c(c1)OCCO2 (centres undefined)	-2	-4	1	-7	-1
C/C(CCc1ccccc1)=N\NC(=S)NCCc1ccccc1	-19	/	/	50*	/
CN(C(=S)Nc1ccccc1)c1ccccc1	1	-4	5	-8	9
CCOC(=O)CS/C(=C\C=C\c1ccccc1)C(=O)O	/	-14	/	/	/
Cc1cc(C)cc(NC2=C(N)C(=O)c3ccccc3C2=O)c1	/	54*	11	-3	7
O=S(=O)(NCCSC1CCOCC1)c1cccnc1	/	-7	/	/	/
O=C(Oc1c(CN2CCOCC2)cc(Cl)c2cccnc12)c1ccccc1F	-20	58*	6	44	2
O=[N+]([O-])c1cccc2nc(-c3ccccc3)c(-c3ccccc3)nc12	2	5	3	1	97*
O=C(Nc1ccccc1Cl)ON=C1c2ccccc2-c2ccccc21	/	-8	-4	30	95*
Cn1c(=O)c(N)c2c3c(c(Br)ccc31)C(=O)c1ccccc1-2	3	42*	11	12	11
Cc1ccc(C)c(CSC2=NCCN2C(=O)COc2ccc(Cl)cc2Cl)c1	/	-8	/	/	/
Cc1cccc(NC(=O)Nc2c(C)nc3c(C)cccn3c2=O)c1	/	-7	/	/	/
Cc1ccc(C(=O)Nc2nc(-c3ccccn3)cs2)cc1-n1cccc1	/	103*	/	/	/
SMILES	CCHF vOTU inh	PriA SSB inh	RN4220 kill	DUSP3 inh	Sa ugtP lethal
CNc1ncnc2sc(-c3ccccc3)cc12	5	-13	-23	52*	2
O=C(Nc1ccc2oc(-c3ccncc3)nc2c1)c1ccc([N+](=O)[O-])o1	14	-6	100*	3	77
CC(=NNC(=O)c1cc(C)nc2ccccc12)c1ccccn1	/	94*	2	/	-8
COc1ccc(NC(=O)CN2C(=O)S/C(=C/c3cccn3-c3ccc(C(=O)O)cc3)C2=O)cc1	12	/	/	57*	/
Cc1cc2cc(CNC(=S)Nc3ccc(OC(F)F)cc3)ccc2[nH]1	2	73*	12	-11	-8
CC1(C)Cc2ccccc2-c2nnc(SCC(=O)Nc3nc4ccccc4s3)n21	6	-8	88*	41	98*
COc1ccc(C)cc1NC(=O)Nc1cnc(N2CCN(C)CC2)nc1	/	3	/	/	/
CCOC(=O)c1sc2nccc(N(C)C)c2c1N=CN(C)C	-3	-5	-5	-1	-11
CCCCCCn1c(=O)c(C(=O)NN=Cc2cccc(F)c2)c(O)c2ccccc21	/	6	60	/	100*
Cn1nc2c(c1NC(=O)[C@H]1CC(=O)N(c3ccccc3)C1)CCC2	/	1	/	/	/
O=C(c1nc2ccccc2s1)N1CCC(S(=O)(=O)c2ccc(F)cc2)CC1	/	2	/	/	/

Source: PubChem BioAssay (several laboratories)
